RGS7-Gao reg: regulators of human RGS7-Galphao interaction. P09471. Multiplexed bead flow cytometry, RGS7-Galphao binding; actives lie on both sides. binding response (% of control), % at 10 µM. 220,000 compounds, 0.35% hits. AID 1439; in the data active means binding response below about 49% or above about 150%; inconclusive means no clear call, values can overlap the other calls; inactive means in between;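 further: fluorescent Galphao held in activated GDP-AlF4 state binding bead-coupled RGS7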
RGS8-Gao reg: regulators of human RGS8-Galphao interaction; P09471; multiplexed bead flow cytometry, RGS8-Galphao binding; actives lie on both sides; response (percent of control binding), % at 10 µM; 220,000 compounds, 0.34% hits; AID 1423; in the data active means response below about 60% or above about 140%; inactive means in between;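 further: Galphao activated as the GDP aluminium fluoride complex binding bead-coupled RGS8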
RGS16-Gao HTS: RGS16-Galphao interaction regulator (human) | binding response (% of control), % at 10 µM | 220,000 compounds, 0.38% hits | O15492+P09471 | bead-based flow cytometry RGS16-Galphao binding, fluorescence; actives lie on both sides;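 further: Galphao activated by GDP with aluminum fluoride before binding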
Target sequence (O15492 whole entry, looked up): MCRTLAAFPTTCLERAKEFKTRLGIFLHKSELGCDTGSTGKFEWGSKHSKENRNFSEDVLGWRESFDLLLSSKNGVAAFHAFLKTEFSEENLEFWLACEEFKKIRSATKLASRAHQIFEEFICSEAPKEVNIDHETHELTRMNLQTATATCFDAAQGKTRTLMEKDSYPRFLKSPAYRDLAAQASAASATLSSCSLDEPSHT
Target sequence (P09471 whole entry, looked up): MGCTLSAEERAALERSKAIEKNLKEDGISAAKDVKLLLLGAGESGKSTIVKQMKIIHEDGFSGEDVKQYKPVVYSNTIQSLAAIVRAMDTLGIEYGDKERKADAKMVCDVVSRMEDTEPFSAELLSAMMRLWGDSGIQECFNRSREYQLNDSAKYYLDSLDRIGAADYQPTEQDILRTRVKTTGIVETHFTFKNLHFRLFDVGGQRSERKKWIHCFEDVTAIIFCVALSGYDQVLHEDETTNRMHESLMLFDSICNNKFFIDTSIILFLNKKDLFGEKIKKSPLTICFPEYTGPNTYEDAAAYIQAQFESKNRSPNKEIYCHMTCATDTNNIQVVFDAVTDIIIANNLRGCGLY
Avidin fluor: compound fluoresces at 488/530 nm on avidin beads | fluorescence (KMESF) at 10 µM | 220,000 compounds, 0.38% hits | AID 1775 | compound fluorescence 488/530 nm, flow cytometry; stronger effect = higher value; in the data active means fluorescence above about 47
GSH fluor: compound fluoresces at 488/530 nm on GSH beads. GSH beads flow cytometry, compound fluorescence 488/530 nm; stronger effect = higher value. 190,000 compounds, 0.25% hits. fluorescence (KMESF) at 10 µM; in the data active means fluorescence above about 89;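 further: glutathione beads carrying GST-tagged Bcl family fusion proteins plus one bare bead set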
RGS4-Gao reg: modulates binding of RGS4 to human Galphao; Multiplexed bead flow cytometry; actives lie on both sides; AID 1415; P09471; 220,000 compounds, 0.33% hits; binding response (% of control), % at 10 µM; in the data active means binding response below about 49% or above about 150%; inactive means in between;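 further: fluorescent Galphao activated with aluminum fluoride binding bead-coupled RGS4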
RGS-Gao: regulators of human RGS4-Galphao interaction | shares compounds with RGS16-Gao HTS | multiplexed bead flow cytometry, RGS–Galpha-o binding | RGS4–Galpha-o binding response, % at 10 µM | 1,600 compounds, 99% hits;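 further: fluorescently labeled Galpha-o bound to GDP with aluminium fluoride binding biotinylated RGS beads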
Avidin counter: counter-screen: compounds disrupting biotin binding to avidin beads | streptavidin beads, fluorescein-biotin binding, flow cytometry | shares compounds with RGS16-Gao HTS | inhibition, % at 10 µM | 1,700 tested, under 10 active | AID 1783;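 active means inhibition above 50%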;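 further: median green fluorescence of gated singlet beads compared with DMSO control wells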
RGS8-Gao confirm: RGS8-Galphao interaction regulation, single point confirmation | shares compounds with RGS16-Gao HTS | bead-based flow cytometry RGS8-Galphao binding, fluorescence; actives lie on both sides | binding response (% of control), % at 10 µM | 1,700 compounds, 3% hits; in the data active means binding response below about 72% or above about 130%; inactive means in between;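 further: Galphao activated as GDP AlF4 complex before binding bead RGS8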
RGS7-Gao confirm: RGS7-Galphao interaction regulation, single point confirmation; shares compounds with RGS16-Gao HTS; bead-based flow cytometry RGS7-Galphao binding; actives lie on both sides; response (percent of control binding), % at 10 µM; 1,700 compounds, 7.8% hits; AID 1837; in the data active means response below about 75% or above about 130%; inactive means in between;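 further: fluorescent Galphao activated with GDP and aluminum fluoride binding bead-coupled RGS7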
RGS16-Gao single: RGS16-Galphao interaction regulation, single point confirmation | shares compounds with RGS16-Gao HTS | bead-based flow cytometry, RGS16-Galphao binding; actives lie on both sides | response (% of control binding), % at 10 µM | 1,700 compounds, 4% hits; in the data active means response below about 74% or above about 130%; inactive means in between;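 further: Galphao activated as the GDP aluminium fluoride complex binding bead-coupled RGS16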
RGS4-Gao single: RGS4-Galphao interaction regulation, single point confirmation | shares compounds with RGS16-Gao HTS | RGS4-Galphao binding, multiplexed bead flow cytometry; actives lie on both sides | binding response (% of control), % at 10 µM | 1,700 compounds, 4% hits; in the data active means binding response below about 74% or above about 130%; inactive means in between
RGS19-Gao single: RGS19-Galphao interaction regulation, single point confirmation | bead-based flow cytometry RGS19-Galphao binding; actives lie on both sides | shares compounds with RGS16-Gao HTS | AID 1841 | 1,700 compounds, 5% hits | response (percent of control binding), % at 10 µM; in the data active means response below about 50% or above about 160%; inactive means in between
Each line names hits and unclear results; the compound was inactive in the other large screens (follow-up assays come after a bar, where shown); [ ] = remark or other dose. This is a sample that favours compounds with a hit; in the whole collection about 1.2% have one here. Unless noted, how the calls were made is not given here.

Cc1cc(C)n(C(=O)COc2ccccc2[N+](=O)[O-])n1	RGS7-Gao reg inconclusive (no result: GSH fluor)
COc1ccc(N(CC(=O)Nc2ccc(OC)c(Cl)c2)S(=O)(=O)c2c(C)noc2C)cc1	RGS8-Gao reg 141[activator], RGS16-Gao HTS 227[activator] | RGS-Gao 116 | Avidin counter inactive | RGS8-Gao confirm inactive | RGS7-Gao confirm inactive | RGS16-Gao single inactive | RGS4-Gao single inactive | RGS19-Gao single inactive
O=C(c1cnccn1)N(Cc1ccco1)C1(C(=O)NC2CCCC2)CCCCC1	none
CC(=O)OCCCNc1cc(Sc2nc3ccccc3s2)c2nonc2c1[N+](=O)[O-]	RGS8-Gao reg 51, RGS16-Gao HTS 8.5 | RGS-Gao 83 | Avidin counter inactive | RGS8-Gao confirm inactive | RGS7-Gao confirm inactive | RGS16-Gao single inactive | RGS4-Gao single inactive | RGS19-Gao single 26
OCC(O)/C=N/Nc1nc(N2CCCCC2)nc(N2CCCCC2)n1 (configuration not stated)	none
Cc1cc2cc(C=C(C#N)C#N)c(Cl)nc2cc1C	none
COc1ccc(-c2ccccc2)cc1NCc1ccc(OC)c(OC)c1	none
O=C(c1ccco1)N1CCN(S(=O)(=O)c2ccc(Cl)s2)CC1	none (no result: RGS7-Gao reg, RGS8-Gao reg, RGS16-Gao HTS, Avidin fluor, RGS4-Gao reg) | Avidin counter inactive | RGS8-Gao confirm inactive | RGS7-Gao confirm inactive | RGS16-Gao single inactive | RGS4-Gao single inactive | RGS19-Gao single inactive
Nc1ccc(Br)cc1Br	RGS7-Gao reg inconclusive (no result: GSH fluor)
COc1ccccc1-c1c(C)nn2c(N3CCC(C)CC3)cc(C)nc12	RGS7-Gao reg inconclusive, RGS8-Gao reg 21.9, RGS16-Gao HTS 10.9, RGS4-Gao reg 16.9 (no result: GSH fluor) | Avidin counter inactive | RGS8-Gao confirm inactive | RGS7-Gao confirm inactive | RGS16-Gao single inactive | RGS4-Gao single inactive | RGS19-Gao single inactive
CCCNC(=O)[C@H](C)NC(=O)c1ccc(Br)cc1	RGS7-Gao reg inconclusive
CCOC(=O)CN1C(c2ccc(O)cc2)Nc2ccc(Br)cc2C1c1ccccc1 (configuration not stated)	RGS16-Gao HTS 14 | RGS-Gao 85 | Avidin counter inactive | RGS8-Gao confirm inactive | RGS7-Gao confirm inactive | RGS16-Gao single inactive | RGS4-Gao single inactive | RGS19-Gao single inactive
OC(CSc1c(Cl)cccc1Cl)CN1CCN(c2ccccc2F)CC1 (configuration not stated)	none
O=c1c2cc(Cl)ccc2[nH]c(=S)n1Cc1cccs1	RGS16-Gao HTS 17 | RGS-Gao 94 | Avidin counter inactive | RGS8-Gao confirm inactive | RGS7-Gao confirm inactive | RGS16-Gao single inactive | RGS4-Gao single inactive | RGS19-Gao single inactive
O=C(O)CSCC(=O)Nc1ccc(Br)c(C(F)(F)F)c1	RGS7-Gao reg inconclusive, RGS8-Gao reg 32.2, RGS16-Gao HTS -11.8, RGS4-Gao reg -38.3 (no result: GSH fluor) | Avidin counter inactive | RGS8-Gao confirm inactive | RGS7-Gao confirm inactive | RGS16-Gao single inactive | RGS4-Gao single inactive | RGS19-Gao single inactive

Compound activity as filed in PubChem BioAssay.
